Source: PubChem (National Center for Advancing Translational Sciences (NCATS))
Pol iota inh: inhibitors of human DNA polymerase iota. Q9UNA4. Pol iota fluorescent replication assay, 10 min. Potency, µM (doses to about 115 µM), inactives show top-dose activity, negative = inhibition, most hits filed as inhibitors. 390,000 compounds, 1% hits
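Fluorescent replication assay read twice, at 0 min and 10 min after adding 50 nM (final) substrate. Enzyme (10 nM) and compounds were first incubated 15 min at room temperature; enzyme-free buffer wells were negative controls.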
APEX1 inh: blocks human APE1 abasic DNA cleavage; Potency, µM (titrated, usually from 65.8 µM), inactives show at the top dose activity change, negative = inhibition, most hits filed as inhibitors; recombinant APE1, TAMRA/BHQ-2 abasic DNA cleavage fluorescence; 350,000 compounds, 0.35% hits; AID 2517;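 also: plate controls were vehicle for no effect and reference inhibitor for full effect; nearly all actives have a fitted effect of over 55% in size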
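Compound pre-exposure to 0.75 nM APE1, 15 min at ambient temperature. Reaction initiated with 50 nM TAMRA/BHQ-2 THF substrate, read immediately in kinetic mode, 525 nm excitation, 598 nm emission.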
Pol eta inh-1: DNA polymerase eta (human) inhibition; Q9Y253; recombinant Pol eta, fluorescent DNA replication assay; Potency, µM (top dose mostly 114 µM), without a hit: at the highest dose activity change, negative = inhibition, usual class: inhibitors; 390,000 compounds, 1.2% hits; also: % is scaled to controls: 0 for no effect and ±100 for the full control effect
Target sequence (Q9Y253 whole entry, looked up): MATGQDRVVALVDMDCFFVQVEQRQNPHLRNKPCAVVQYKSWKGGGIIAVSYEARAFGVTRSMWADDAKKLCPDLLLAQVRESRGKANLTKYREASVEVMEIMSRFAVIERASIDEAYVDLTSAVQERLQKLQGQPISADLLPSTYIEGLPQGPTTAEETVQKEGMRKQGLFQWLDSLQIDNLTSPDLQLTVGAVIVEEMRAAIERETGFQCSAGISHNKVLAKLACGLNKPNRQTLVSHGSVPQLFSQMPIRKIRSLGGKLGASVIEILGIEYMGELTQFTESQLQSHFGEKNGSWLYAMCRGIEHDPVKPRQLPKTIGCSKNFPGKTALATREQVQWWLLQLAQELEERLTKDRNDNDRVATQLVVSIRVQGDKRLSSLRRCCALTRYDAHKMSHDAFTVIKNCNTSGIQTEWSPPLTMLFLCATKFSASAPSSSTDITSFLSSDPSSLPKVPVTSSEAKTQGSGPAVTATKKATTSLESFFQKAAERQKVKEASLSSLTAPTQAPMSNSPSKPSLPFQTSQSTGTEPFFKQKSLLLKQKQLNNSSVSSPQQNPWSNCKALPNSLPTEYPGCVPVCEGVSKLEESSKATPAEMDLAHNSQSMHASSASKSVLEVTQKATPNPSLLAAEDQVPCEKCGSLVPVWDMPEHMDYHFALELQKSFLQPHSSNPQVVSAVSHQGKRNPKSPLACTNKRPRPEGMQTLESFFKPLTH
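Fluorescent replication assay: 50 nM final substrate added after a 15 min room-temperature compound preincubation with 10 nM enzyme. Signal taken at 0 min and again at 10 min.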
Pol kappa inh-1: blocks human DNA polymerase kappa activity; purified Pol kappa, fluorescent DNA synthesis assay, 10 min; 400,000 compounds, 0.53% hits; Q9UBT6; Potency, µM (series often up to 107 µM), for the others: at the highest dose activity, negative = inhibition, hits mostly inhibitors; also: % is scaled to controls: 0 for no effect and ±100 for the full control effect
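Readout: fluorescence, taken kinetically at 0 and 10 min. Conditions: 10 nM Pol kappa, 15 min RT compound preincubation, 50 nM substrate final. Controls: enzyme-free buffer wells.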
GLS inh: blocks human kidney-isoform glutaminase activity | GLS enzymatic activity, qHTS titration | O94925 | 410,000 compounds, 0.21% hits | Potency, µM (titrated, usually from 45.5 µM), without a hit: at the top dose activity change, negative = inhibition, usual class: inhibitors; also: % is scaled to controls: 0 for no effect and ±100 for the full control effect
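Coupled fluorescence readout: glutamate oxidase/HRP/Amplex Red detect glutamate formed by hKGA from L-glutamine (1 mM solution added). Buffer 45 mM KH2PO4 pH 8.2, 0.02% Tween-20; reads at t0 and 30 min RT.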
POLB inh: blocks human DNA polymerase beta activity; Pol beta primer extension/strand displacement, fluorescence kinetic; 340,000 compounds, 1.3% hits; Potency, µM (doses to about 114 µM), for inactives: at the top dose activity change, negative = inhibition, usual class: inhibitors; P06746; also: % is scaled to controls: 0 for no effect and ±100 for the full control effect
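Homogeneous kinetic assay of primer extension and strand displacement by 10 nM Pol beta, preincubated 15 min at room temperature with compound before 50 nM substrate (final) was added. Read at 0 and 10 min; four-parameter Hill fit.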
Pol kappa inh-2: Pol kappa (human) inhibition, cherry-pick confirmation; shares compounds with Pol eta inh-1; purified Pol-kappa, fluorescent strand-displacement substrate; Potency, µM, hits mostly inhibitors; 920 compounds, 76% hits; AID 720501
Pol eta inh-2: Pol eta (human) inhibition, cherry-pick confirmation; shares compounds with Pol eta inh-1; Potency, µM, most hits filed as inhibitors; Pol eta primer extension, TAMRA/BHQ fluorescence, 10 min; 2,600 compounds, 64% hits
An asterisk follows results filed as active; ! = not active in a repeat; [ ] = remark or other dose. In the library only some 2.4% were active in any assay of this set; here they are far more common. Calls follow the shape of the dose curve; as a rule, active = well fitted curve in the direction sought with a large enough effect; inconclusive = small, poorly fitted or top-dose-only effect, or another doubt; inactive = no such curve, though single readings can be large; an effect the other way counts as inactive or inconclusive. Potency is read from the fitted curve at half-maximal effect.

How did CC(C)S(=O)(=O)C1=NSC2=NC(=O)/C(=C\c3ccc(-c4cccc(C(=O)O)c4)o3)C(=N)N21 do in these assays?
Pol iota inh: 5.6µM*; APEX1 inh: -4%; Pol eta inh-1: 7.9µM*; Pol kappa inh-1: 28µM*; GLS inh: 22%; POLB inh: 32µM*; Pol kappa inh-2: 17*; Pol eta inh-2: 30*

Results for COc1ccc(/C=C/C(=O)NC(=S)Nc2ccc(S(=O)(=O)Nc3ccc(OC)nn3)cc2)cc1 ?
Pol iota inh: -3%; APEX1 inh: 0%; Pol eta inh-1: 56µM*; Pol kappa inh-1: -11%; GLS inh: -9%; POLB inh: 1%; Pol eta inh-2: inconclusive

How did O=[N+]([O-])c1ccc(-c2ccc(/C=N/c3c(-c4ccco4)nc4ccccn34)o2)c(Cl)c1 do in these assays?
APEX1 inh: -1%; POLB inh: -12%

Results for CCCOc1ccc(C(C)=O)cc1CSCCC#N ?
Pol iota inh: 16%; APEX1 inh: 13%; Pol eta inh-1: -15%; Pol kappa inh-1: -6%; GLS inh: -4%; POLB inh: -3%

How did O=C(N/N=C/C=C\c1ccco1)c1cccnc1 do in these assays?
Pol iota inh: 18µM*; APEX1 inh: -1%; Pol eta inh-1: inconclusive; Pol kappa inh-1: 79µM*; GLS inh: -4%; POLB inh: 19%; Pol eta inh-2: inconclusive

Results for O=C(O)c1cc(NN=C2c3ccccc3-c3ccccc32)ccc1Cl ?
Pol iota inh: inconclusive; APEX1 inh: -14%; Pol eta inh-1: 22µM*; Pol kappa inh-1: inconclusive; GLS inh: inconclusive; POLB inh: 50µM*; Pol eta inh-2: 38*

How did COc1ccc(NC(=O)CCCn2cnc3ccccc3c2=O)c(OC)c1 do in these assays?
Pol iota inh: -19%; APEX1 inh: 7%; Pol eta inh-1: -15%; Pol kappa inh-1: -6%; GLS inh: 0%; POLB inh: 24%

How did CCCCN(CC)C(=O)Cc1c(C(=O)O)[nH]c2ccc(Cl)cc12 do in these assays?
Pol iota inh: 0%; APEX1 inh: 3%; Pol eta inh-1: -11%; Pol kappa inh-1: -14%; GLS inh: 24%; POLB inh: 3%

What do the screens show for `S=c1[nH]nc(-c2cc(-c3ccccc3)n[nH]2)n1/N=C/c1ccc(Br)s1`?
Pol iota inh: 22µM*; APEX1 inh: inconclusive; Pol eta inh-1: inconclusive; Pol kappa inh-1: inconclusive; GLS inh: 0%; POLB inh: 18µM*; Pol kappa inh-2: 42*; Pol eta inh-2: inconclusive

What do the screens show for `c1ccc(Cc2nnc3sc(Nc4ccccc4)nn23)cc1`?
Pol iota inh: -22%; APEX1 inh: -5%; Pol eta inh-1: -11%; Pol kappa inh-1: -8%; GLS inh: -3%; POLB inh: 10%

How did O=C(O)c1ccccc1Nc1ccc([N+](=O)[O-])cc1 do in these assays?
Pol iota inh: 131%; APEX1 inh: 2%; Pol eta inh-1: -24%; Pol kappa inh-1: -8%; GLS inh: -19%; POLB inh: -21%

Results for CCc1c(C)sc2c1CCN(C(=O)Nc1ccccc1C(F)(F)F)C2c1ccccc1 (stereo unspecified) ?
Pol iota inh: 7%; Pol eta inh-1: -20%; Pol kappa inh-1: -6%[60.1 µM]; GLS inh: -4%; POLB inh: -13%

How did O=C(COc1ccc(Cl)cc1)Nc1ccc2oc(-c3ccncc3)nc2c1 do in these assays?
Pol iota inh: 13%; APEX1 inh: -3%; Pol eta inh-1: -9%; Pol kappa inh-1: 6%; GLS inh: 8%; POLB inh: 2%

What do the screens show for `O=C(CSc1nc2nc(-c3cccs3)cc(C(F)(F)F)c2c(=O)[nH]1)NCc1ccco1`?
Pol iota inh: inconclusive; APEX1 inh: -3%; Pol eta inh-1: 18µM*; Pol kappa inh-1: -41%; GLS inh: -15%; POLB inh: 56µM*; Pol eta inh-2: 38*

What do the screens show for `C/C(=N\Nc1cccc(C(=O)O)c1)c1ccc(Cl)s1`?
Pol iota inh: 35µM*; APEX1 inh: inconclusive; Pol eta inh-1: 20µM*; Pol kappa inh-1: 71µM*; GLS inh: -1%; POLB inh: 32µM*; Pol eta inh-2: 27*

What do the screens show for `O=C(O)c1ccc(C(=O)c2ccc3c(c2)C(=O)N(Cc2ccco2)C3=O)cc1`?
Pol iota inh: -20%; APEX1 inh: -4%; Pol eta inh-1: 20µM*; Pol kappa inh-1: -17%; GLS inh: 11%; POLB inh: -12%; Pol eta inh-2: inconclusive

What do the screens show for `CCOC(=O)c1ccccc1NC(=O)c1ccc2c(SCC(=O)O)c3c(nc2c1)CCCC3`?
Pol iota inh: -11%; APEX1 inh: -23%; Pol eta inh-1: 50µM*; Pol kappa inh-1: -13%; GLS inh: inconclusive; POLB inh: 2%; Pol eta inh-2: 76*

How did CCOC(=O)c1ccc(/C=C2/C=C(c3ccccc3)N(c3ccc(Cl)c(C(=O)O)c3)C2=O)cc1 do in these assays?
Pol iota inh: inconclusive; APEX1 inh: 7%; Pol eta inh-1: 20µM*; Pol kappa inh-1: -17%; GLS inh: 30%; POLB inh: 32µM*; Pol kappa inh-2: inconclusive; Pol eta inh-2: 60*

How did CC(=O)c1cccc(NC(=O)CSc2ccc(-c3ccccn3)nn2)c1 do in these assays?
Pol iota inh: 20%; APEX1 inh: -7%; Pol eta inh-1: -1%; Pol kappa inh-1: -10%; GLS inh: 2%; POLB inh: 1%

Results for Cc1ccc(OCC(=O)Nc2nnc(S(=O)(=O)N3CCC(C)CC3)s2)cc1 ?
Pol iota inh: inconclusive; APEX1 inh: 23%; Pol eta inh-1: inconclusive; Pol kappa inh-1: inconclusive; GLS inh: 41%; POLB inh: inconclusive; Pol eta inh-2: 85*
